# Source: PubChem BioAssay AID652154 (Broad Institute, 2013)
# Where “and” joins values, the source holds several entries; their conditions need not be identical. Equal values may be shown once. The campaign covered roughly 360,000 compounds. About 4,200 (1.2%) were called active. The sample as a whole holds a higher share of actives than the screen did. Unmarked numbers belong to inactive results.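 Rule for the calls: active = mean replicate inhibition at least 60% with every replicate also reaching 60%; inconclusive = only one of the two criteria is met; inactive = mean below 60% and not all replicates reaching 60%.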
# Experiment: inhibitors of PAX8-driven TPO luciferase reporter, primary screen, RMG-I cells, single concentration (AID 652154);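 note: luciferase light reporting Pax8 driven TPO promoter activity; plate controls were median of neutral control wells for no effect and mitoxantrone controls for full effect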
# Conditions: SteadyGlo, 24 h, at 12.6 µM, stronger effect = higher value
row,SMILES,inhibition
1,Cc1cc(N2CCNC[C@@H]2C)ccc1N1CC[C@H](O)C1,1.43%
2,O=C(O)[C@@H]1[C@@H](CO)[C@@H]2Cn3c(ccc(-c4ccccc4F)c3=O)[C@H]1N2C(=O)c1cccnc1,-13.1%
3,CC(=CCOc1ccc2ccc(=O)oc2c1)C1=CC(=O)C(C)(C)O1,108% (active)
4,O=C(Cc1cccnc1)N1CCCCN2[C@@H](CO)[C@H](c3ccc(C#CC4CCCC4)cc3)[C@@H]2C1,-34.4%
5,COc1ccc(-n2nnnc2C(c2cccc3ccccc23)N2CCC(n3c(=O)[nH]c4ccccc43)CC2)cc1 (stereo not given),63.7% (active)
6,CS(=O)(=O)N1CCC2CCNC2C1 (stereo not given),-27.9%
7,O=c1[nH]c2ccccc2n1C1CCN(C(c2ccnc3ccccc23)c2nnnn2Cc2ccccc2)CC1 (stereo not given),-10.5%
8,CC1=CC(=Cc2sc3ccccc3[n+]2C)C=C(C)O1,74.9% (active)
9,O=c1[nH]c2ccccc2n1C1CCN(C(c2ccccc2)c2nnnn2Cc2ccccc2)CC1 (stereo not given),82.1% (active)
10,COc1ccc(C#Cc2ccc([C@H]3[C@H](CO)N4CCCCN(C(=O)Cc5ccccc5)C[C@@H]34)cc2)cc1,-13.5%
11,COC(=O)C1=C(c2ccc(F)cc2OCc2ccccc2)C[C@@H]2CC[C@H]1N2C(=O)NCc1ccc2[nH]ccc2c1,89% (active)
12,CN(C)CC1Oc2ccccc2OC1(O)c1ccccc1 (stereo not given),78.4% (active)
13,COC(=O)C1=C(c2ccccc2OCc2ccccc2)C[C@@H]2CC[C@H]1N2C(=O)NCc1ccc(OC)cc1,15%
14,CCOC(=O)[C@]12Cc3ccccc3[C@H]1N(C1CCCCC1)C(=O)c1cc(OC)ccc12,49.5%
15,COC(=O)[C@@H]1[C@@H](CO)[C@@H]2Cn3c(ccc(-c4ccc(F)cc4)c3=O)[C@H]1N2C(C)=O,-4.95%
16,CCOC(=O)[C@@H]1[C@@H]2NC(=O)N[C@@]1(C)Oc1ccccc12,8.82% and -6.19%
17,CSCCC(c1nnnn1C(C)(C)C)N1CCC(n2c(=O)[nH]c3ccccc32)CC1 (stereo not given),32.9%
18,COC(=O)[C@H]1[C@H](CO)[C@H]2Cn3c(ccc(-c4cccc(F)c4)c3=O)[C@@H]1N2Cc1ccccc1,7.46%
19,O=C(Cc1ccncc1)N1CCCCN2[C@@H](CO)[C@H](c3ccc(-c4ccncc4)cc3)[C@@H]2C1,6.85%
20,CCCCCCCCCCCCn1ccc(=N)cc1,101% (active)
21,COC(=O)C1=C(c2ccc(F)cc2OCc2ccccc2)C[C@@H]2CC[C@H]1N2C(=O)NCc1ccc(Cl)cc1,24.6%
22,O=C(Cc1ccccn1)N1CCCCN2[C@H](C1)[C@H](c1ccc(-c3ccccc3F)cc1)[C@@H]2CO,19.2%
23,COc1cc(OC)cc(C(=O)NCCN2CCC3(CC2)C(=O)NCN3c2ccccc2)c1,-21.4%
24,O=C(Cc1ccccn1)N1CCCCN2[C@@H](CO)[C@@H](c3ccc(C#Cc4ccccc4)cc3)[C@@H]2C1,9.59%
25,COC(=O)C1=C(c2ccc(F)cc2OCc2ccccc2)C[C@@H]2CC[C@H]1N2C(=O)NCc1ccc(OC)c(OC)c1,21.7%

row,SMILES,inhibition
1,O=C(Cc1ccccc1)N1CCCCN2[C@H](C1)[C@H](c1ccc(C#CC3(O)CCCC3)cc1)[C@@H]2CO,12.4%
2,O=S(=O)(c1ccccc1)N1CCC2CCNC2C1 (stereo not given),-15.4%
3,O=C(Cc1ccncc1)N1CCCCN2[C@@H](CO)[C@H](c3ccc(C#CC4(O)CCCC4)cc3)[C@@H]2C1,-6.83%
4,CCOC(=O)[C@]12Cc3cc(OC)ccc3[C@H]1N(C(C)C)C(=O)c1ccccc12,-13.7%
5,OC[C@@H]1[C@H]2c3ccccc3NC[C@H]2N1Cc1cccnc1,2.56%
6,C/C=C/c1ccc(C2[C@@H]3CN(S(C)(=O)=O)C[C@H]2N3)cc1 (stereo not given in full),9.75%
7,N#Cc1cccc(-c2ccc([C@H]3[C@@H](CO)N4CCCCN(C(=O)Cc5cccnc5)C[C@@H]34)cc2)c1,-12%
8,COc1cccc(-c2ccc3n(c2=O)C[C@@H]2[C@@H](CO)[C@H](C(=O)O)[C@H]3N2C(=O)c2cnccn2)c1,1.83%
9,CCOc1ccc(-c2cc(C)[n+](CCN(CC)CC)c(-c3ccc(OCC)cc3)c2)cc1,87.4% (active)
10,O=C1NCN(c2ccccc2)C12CCN(C(c1cccs1)c1nnnn1C1CCCCC1)CC2 (stereo not given),-2.94%
11,C/C=C/c1ccc(C2[C@@H]3CN(Cc4cncnc4)C[C@H]2N3)cc1 (stereo not given in full),-5.53%
12,COc1cccc(-c2ccc3n(c2=O)C[C@H]2[C@H](CO)[C@@H](C(=O)O)[C@@H]3N2C(=O)c2cnccn2)c1,-1.69%
13,COC(=O)C[C@@H]1CC[C@@H]2NC[C@@H](O)COC[C@H]2O1,2.66%
14,O=C(O)[C@H]1[C@H](CO)[C@H]2Cn3c(ccc(-c4ccccc4)c3=O)[C@@H]1N2S(=O)(=O)c1ccccc1F,-5.43%
15,COc1cccc(C(c2nnnn2-c2ccc3c(c2)OCCO3)N2CCC3(CC2)C(=O)NCN3c2ccccc2)c1OC (stereo not given),-8.19%
16,O=C(Cc1ccccc1)N1CCCCN2[C@H](CO)[C@H](c3ccc(C#Cc4ccccc4)cc3)[C@H]2C1,0.0955%
17,CCC(C)(O)C(=O)OC1C(=O)OC2CC3C(C)=CC(=O)C(O)C3(C)C3C4(O)OCC23C1C(C)C4O (stereo not given),96.4% (active)
18,C/C=C/c1ccc([C@H]2[C@H](CO)N3CCCCN(C(=O)Cc4ccncc4)C[C@@H]23)cc1,11.3%
19,COc1cccc(-c2ccc([C@H]3[C@H]4CN(C(=O)Cc5ccncc5)CCCCN4[C@H]3CO)cc2)c1,47.9%
20,COC(=O)[C@@H]1[C@@H](CO)[C@@H]2Cn3c(ccc(-c4cccc(C(=O)N(C)C)c4)c3=O)[C@H]1N2C(=O)NC(C)C,-0.877%
21,O=C(Cc1ccncc1)N1CCCCN2[C@H](CO)[C@@H](c3ccc(C#CC4(O)CCCC4)cc3)[C@H]2C1,-4.86%
22,COC(=O)C[C@H]1CC[C@H]2NC[C@@H](O)COC[C@@H]2O1,2.02% and -13.9%
23,Brc1ccc2c(c1)CNCc1cnnn1-2,-19.7%
24,COC(=O)C1=C(c2ccc(OCc3ccccc3)cc2)C[C@@H]2CC[C@H]1N2C(=O)NCc1cccc(F)c1,5.35%
25,COC(=O)C1=C(c2ccc(F)cc2OCc2ccccc2)C[C@@H]2CC[C@H]1N2C(=O)NCc1ccc(C(C)(C)C)cc1,79% (active)
